# “And” between values parts separate entries of the source, which are not always exact repeats. Equal entries are not always repeated. Unmarked numbers belong to inactive results. Inconclusive results are not listed. Entries that show only a call come without a potency. The source made the active and inactive calls. Unless noted, the call rests on the fitted dose curve; in most records, active means well fitted curve in the direction sought with a large enough effect in the repeat runs; inconclusive means weak or mixed curves; inactive means no such curve, though single readings can be large; an effect the other way counts as inactive or inconclusive.
# What was measured:
# [1] = qHTS for Activators of Parkin Expression: LOPAC Validation Assay (NLuc Reporter) (AID 720572; active means well fitted curve in the direction sought with a large enough effect; an effect the other way counts as inactive or inconclusive)
# Summary of the method: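 Parkin promoter-driven FLuc/NLuc neuronal reporter cells; 24 h plating, 7-pt dose response, 24 h at 37 C/5% CO2; FLuc then NanoLuc reagent, 10 min each, luminescence; DMSO/positive control normalized.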
# [2] = qHTS for Activators of Parkin Expression: LOPAC Validation Assay (FLuc Reporter) (AID 720573; active means well fitted curve in the direction sought with a large enough effect; an effect the other way counts as inactive or inconclusive)
# Summary of the method: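 FLuc signal from Parkin-promoter coincidence reporter neuronal cells, normalized to DMSO and positive control (100%). Cells (1,500/well) pre-incubated 24 h, then exposed to LOPAC compounds in 7-point dose response for 24 h at 37 C, 5% CO2.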
# [3] = target: T1, Hexokinase-4 (Homo sapiens) + Glucokinase regulatory protein (Homo sapiens) (UniProt P35557+Q14397); test: qHTS assay for inhibitors of recombinant human GCK-GKRP interaction: Diaphorase-coupled assay (AID 743205; active means well fitted curve in the direction sought with a large enough effect; an effect the other way counts as inactive or inconclusive)
# T1 sequence (P35557 whole entry, looked up): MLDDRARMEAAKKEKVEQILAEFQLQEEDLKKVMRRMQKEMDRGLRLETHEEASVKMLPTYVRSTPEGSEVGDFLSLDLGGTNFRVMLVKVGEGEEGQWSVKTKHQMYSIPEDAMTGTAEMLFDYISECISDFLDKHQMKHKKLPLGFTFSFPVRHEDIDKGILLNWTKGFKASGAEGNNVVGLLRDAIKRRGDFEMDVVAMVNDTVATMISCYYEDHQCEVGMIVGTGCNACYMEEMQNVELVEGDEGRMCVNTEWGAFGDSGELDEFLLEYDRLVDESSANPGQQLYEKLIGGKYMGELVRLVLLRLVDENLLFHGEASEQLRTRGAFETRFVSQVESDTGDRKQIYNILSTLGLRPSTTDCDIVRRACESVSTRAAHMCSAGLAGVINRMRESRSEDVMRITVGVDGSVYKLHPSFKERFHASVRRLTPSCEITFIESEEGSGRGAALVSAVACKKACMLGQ
# T1 sequence (Q14397 whole entry, looked up): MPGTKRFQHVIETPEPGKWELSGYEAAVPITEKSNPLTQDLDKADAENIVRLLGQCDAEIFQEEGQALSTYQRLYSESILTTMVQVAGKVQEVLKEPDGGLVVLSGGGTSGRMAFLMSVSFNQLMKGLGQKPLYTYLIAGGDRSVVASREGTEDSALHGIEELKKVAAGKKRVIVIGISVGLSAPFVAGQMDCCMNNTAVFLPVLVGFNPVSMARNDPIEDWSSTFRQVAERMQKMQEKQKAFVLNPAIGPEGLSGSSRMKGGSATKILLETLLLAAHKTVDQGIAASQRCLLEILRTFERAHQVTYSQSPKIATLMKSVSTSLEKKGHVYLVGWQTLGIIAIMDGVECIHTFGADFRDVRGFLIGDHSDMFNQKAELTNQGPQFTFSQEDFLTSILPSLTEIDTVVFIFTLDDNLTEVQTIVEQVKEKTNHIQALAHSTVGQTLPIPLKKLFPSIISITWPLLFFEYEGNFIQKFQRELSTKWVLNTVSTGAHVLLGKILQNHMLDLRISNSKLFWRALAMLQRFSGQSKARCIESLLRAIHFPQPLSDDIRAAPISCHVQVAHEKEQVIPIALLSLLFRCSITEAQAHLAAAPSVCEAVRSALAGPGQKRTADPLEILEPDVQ
# Summary of the method: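 A kinetic fluorescence read (Ex 525/Em 590 nm, every minute for 30 minutes) tracked resorufin from a G6PDH-diaphorase coupled GCK reaction. It contained 10 nM GST-GCK, 10 nM FLAG-GKRP, 5 mM glucose, 0.4 mM ATP in Hepes pH 7.6. Normalized to with/without-enzyme DMSO controls.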
# [4] = target: T1, Hexokinase-4 (Homo sapiens) + Glucokinase regulatory protein (Homo sapiens); test: qHTS assay for inhibitors of recombinant human GCK-GKRP interaction: ADP-Glo assay (AID 743206; active means well fitted curve in the direction sought with a large enough effect; an effect the other way counts as inactive or inconclusive; further: potency means the concentration at half of the fitted maximal effect)
# Summary of the method: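 GST-GCK and FLAG-GKRP (15 nM each in the dispensed mix, with 2 uM S6P) react with 0.4 mM ATP and 5 mM glucose (final) in Hepes pH 7.6 for 60 min at room temperature. ADP is measured by ADP-Glo luminescence.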
# [5] = qHTS Assay for Identifying Gametocytocidal Compounds (AID 743244; active means well fitted curve in the direction sought with a large enough effect; an effect the other way counts as inactive or inconclusive; further: potency means the concentration at half of the fitted maximal effect;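 on max response: actives lower the fluorescent signal which means gametocytes are killed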); conditions: P. falciparum 3D7 stage III-V gametocytes, alamarBlue, 72 h; max response: hits give low values
# Summary of the method: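 Using 20,000 stage III–V 3D7 gametocytes per well, compounds were incubated 72 h under 37 °C/5% CO2. Viability was then assessed by 24 h alamarBlue reduction, measured fluorometrically at 525/598 nm.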
# [6] = qHTS assay for small molecule agonists of the antioxidant response element (ARE) signaling pathway measured by Nrf2-dependant transcriptional activity (AID 720636); further: potency means the concentration at half of the fitted maximal effect
# Summary of the method: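 Cells: ARE-luc HepG2 with Nrf2-responsive luciferase. Medium contained 1% dialyzed FBS. Compound exposure lasted 16 hr at 37 C and 5% CO2, followed by ONE-Glo luciferase detection.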
# [7] = qHTS assay for small molecule antagonists of the retinoid-related orphan receptor gamma (ROR-gamma) signaling pathway - cell viability counter screen (AID 720652);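 further: compound exposure lasted 16 hr before ATP read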; further: potency means the concentration at half of the fitted maximal effect
# Summary of the method: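 Luminescence from CellTiter-Glo after 30 min at room temperature reported cellular ATP as the cytotoxicity measure. Cells were the CHO reporter line with doxycycline-induced ROR-gamma expression, exposed to compound for 16 hr at 37 C.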
# [8] = qHTS assay for small molecule agonists of the antioxidant response element (ARE) signaling pathway measured by Nrf2-dependant transcriptional activity - cell viability counter screen (AID 720653); conditions: ARE-bla HepG2 viability, CellTiter-Glo ATP luminescence, 16 h; max response: hits give low values; further: potency means the concentration at half of the fitted maximal effect
# Summary of the method: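 Cytotoxicity counter screen: intracellular ATP quantified by CellTiter-Glo luminescence in the same ARE-bla HepG2 plates, after 16 h compound exposure and a 2 h beta-lactamase substrate step.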
# [9] = target: T1, Hexokinase-4 (Homo sapiens) + Glucokinase regulatory protein (Homo sapiens); test: qHTS assay for inhibitors of recombinant human GCK-GKRP interaction: HTRF assay (AID 743207; active means well fitted curve in the direction sought with a large enough effect; an effect the other way counts as inactive or inconclusive)
# Summary of the method: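 After 60 min equilibration at room temperature with anti-FLAG XL665 and anti-GST antibodies, FRET ratio (665/615 nm, excitation 320 nm) was read. Proteins: GST-GCK and FLAG-GKRP, each 5 nM, plus 2 uM S6P, pH 7.1 buffer; GCK-free wells define minimum signal.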
smiles,measurement,setting,value
C[N+](C)(C)CCOP(=O)(O)OP(=O)([O-])OC[C@H]1O[C@@H](n2ccc(N)nc2=O)[C@H](O)[C@@H]1O,Potency,[1],inactive
same,Potency,[2],inactive
same,outcome,[3],inactive
same,Potency,[4],inactive
same,max response,[5],1.57% and 1.8% and 27.7%
S=c1[nH]c2ccccc2s1,Potency,[6],inactive
same,Potency,[7],inactive
same,max response,[8],-14.2% and -2.08%
C#CCN1C(C)=C(C(=O)OC)C(c2cccc([N+](=O)[O-])c2)C(C(=O)OCC)=C1C (stereo not drawn),Potency,[2],inactive
same,outcome,[3],inactive
same,Potency,[4],inactive
same,Potency,[9],inactive
CC1(C)S[C@@H]2[C@H](NC(=O)[C@H](N)c3ccccc3)C(=O)N2[C@H]1C(=O)O,Potency,[6],inactive
same,max response,[8],-0.498%
same,max response,[5],0.735%
CCCN(CC1CC1)c1nc(C)nc(Nc2c(Cl)cc(Cl)cc2Cl)c1Cl,Potency,[1],inactive
same,Potency,[2],inactive
same,outcome,[3],inactive
same,Potency,[4],inactive
same,max response,[5],18.2%
O=C(O)[C@H](O)[C@@H](O)[C@H](O)[C@H](O)CO,Potency,[6],inactive
same,max response,[8],21%
same,max response,[5],-9.36% and 0.225%
Nc1ccc(O)c([N+](=O)[O-])c1,Potency,[7],inactive
same,max response,[8],-1.19% and -1.35%
same,max response,[5],-7.22%
CCCOC(=O)c1ccc(O)cc1,Potency,[6],inactive
same,Potency,[7],inactive
same,max response,[8],-5.7% and -1.43% and -2.37%
same,max response,[5],-1.64% and -4.63%
COc1cc(CNC(=O)CCCC/C=C/C(C)C)ccc1O,Potency,[7],inactive
same,max response,[8],-7.9% and -5.74%
same,max response,[5],10.1%
O=C(O)/C=C\C(=O)O,Potency,[6],inactive
same,Potency,[7],inactive
same,max response,[8],-4.39%
CN1[C@@H]2CC[C@H]1CC(OC(=O)C(CO)c1ccccc1)C2 (stereo partly drawn),Potency,[6],inactive
same,max response,[8],-6.68%
COc1ccc(/C=C/C(=O)Nc2ccccc2C(=O)O)cc1OC,Potency,[2],inactive
same,outcome,[3],inactive
same,Potency,[4],inactive
same,Potency,[9],inactive
same,max response,[5],46% and -4.4%
COc1cc(/C=C/C(=O)CC(=O)/C=C/c2ccc(O)c(OC)c2)ccc1O,Potency,[6],21.1 µM (active)
same,max response,[8],-2.44%
O=C(O)c1ccccc1Nc1cccc(C(F)(F)F)c1,Potency,[6],inactive
same,max response,[8],0.398%
C#C[C@]1(O)CC[C@H]2[C@@H]3CCc4cc(O)ccc4[C@H]3CC[C@@]21C,Potency,[6],inactive
same,Potency,[7],inactive
same,max response,[8],6.34% and 7.49%
same,max response,[5],16.7%
O=c1[nH]c2cc([N+](=O)[O-])c([N+](=O)[O-])cc2[nH]c1=O,Potency,[1],inactive
same,Potency,[2],inactive
same,outcome,[3],inactive
same,Potency,[4],inactive
same,max response,[5],23.7%
O=C(OCc1ccccc1)c1ccccc1,Potency,[6],inactive
same,max response,[8],-0.23%
same,max response,[5],-5.44%
Nc1nc2ccc([N+](=O)[O-])cc2s1,Potency,[6],inactive
same,Potency,[7],inactive
same,max response,[8],-4.37%
same,max response,[5],8.79%
Nc1cc(-c2ccncc2)c[nH]c1=O,Potency,[6],inactive
same,max response,[8],-1.18%
same,max response,[5],14.6%
NCCSSCCN,Potency,[1],inactive
same,Potency,[2],inactive
same,outcome,[3],inactive
same,Potency,[4],inactive
same,max response,[5],3.62%
O=C1CN(/N=C/c2ccc([N+](=O)[O-])o2)C(=O)N1,Potency,[6],inactive
same,max response,[5],3.97%
N.N.N.N.N.N.N.N.N.N.N.N.N.N.O.O.[Ru+4].[Ru+5].[Ru+5],Potency,[1],inactive
same,Potency,[2],inactive
same,outcome,[3],inactive
same,Potency,[4],inactive
same,Potency,[5],0.935 µM (active)
c1ccc2sc(SSc3nc4ccccc4s3)nc2c1,Potency,[6],inactive
same,Potency,[7],inactive
same,max response,[8],-3.31% and 10.5%
same,max response,[5],10.7%
CN(C)c1ccc(C(=C2C=CC(=[N+](C)C)C=C2)c2ccccc2)cc1,Potency,[6],inactive
same,Potency,[7],2.37 µM (active)
same,Potency,[8],6.31 µM (active)
C=CCCCCCCCCC(=O)O,Potency,[6],inactive
same,max response,[8],1.06%
same,max response,[5],8%
Nc1ccc(O)c(C(=O)O)c1,Potency,[6],inactive
same,Potency,[7],inactive
same,max response,[8],-2.51% and -1.43%
same,max response,[5],11.4%
OC[C@H]1O[C@@H](n2cnc3c(NC4CCCCC4)ncnc32)[C@H](O)[C@@H]1O,Potency,[1],inactive
same,Potency,[2],inactive
same,outcome,[3],inactive
same,Potency,[4],inactive
same,max response,[5],8.7%
N=C1N=C(N)c2cc3ccccc3cc21,Potency,[6],inactive
same,Potency,[7],42.2 µM (active)
same,max response,[8],-12.6%
CCCCCCCCCCCCCCCCCC(=O)O,Potency,[6],inactive
same,Potency,[7],inactive
same,max response,[8],-2.11% and 6.03% and 17.1%
same,max response,[5],-10.4%
O=C(Nc1cccc(C(=O)Nc2ccc(S(=O)(=O)O)c3cc(S(=O)(=O)O)cc(S(=O)(=O)O)c23)c1)Nc1cccc(C(=O)Nc2ccc(S(=O)(=O)O)c3cc(S(=O)(=O)O)cc(S(=O)(=O)O)c23)c1,Potency,[1],inactive
same,Potency,[2],inactive
same,Potency,[4],22.4 µM (active)
same,Potency,[9],inactive
same,max response,[5],-0.217%
O=C(O)c1cc(O)c(O)c(O)c1,Potency,[6],inactive
same,Potency,[7],inactive
same,max response,[8],-28.5%
Nc1ccc([N+](=O)[O-])cc1O,Potency,[7],inactive
same,max response,[8],-6.11% and -12.4%
O=c1cc(-c2ccccc2)oc2ccccc12,max response,[8],-6.91% and -11.5%
CC[C@@H](C)[C@H]1O[C@]2(CC[C@H]1C)C[C@@H]1C[C@@H](CC=C(C)[C@@H](O[C@H]3C[C@H](OC)[C@@H](O[C@H]4C[C@H](OC)[C@@H](O)[C@H](C)O4)[C@H](C)O3)[C@@H](C)C=CC=C3CO[C@@H]4[C@H](O)C(C)=C[C@@H](C(=O)O1)[C@]34O)O2,outcome,[3],inactive
same,Potency,[4],inactive
same,Potency,[9],inactive
